According to PubChem BioAssay (NCI):
About 79,000 compounds went through this panel and 15% of them were active in at least one assay; those are over-represented in the sample as a whole. A number with no mark means an inactive call. Calls of active or inactive are those of the source. Cut-off read from the data, not from the text of the source: active = growth inhibition above about 70%; inactive = the rest.

Assays:
[1] = NCI Yeast Anticancer Drug Screen. Data for the rad52 strain (AID 147);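 note: 0% = growth of vehicle-treated control cultures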; conditions: S. cerevisiae rad52 mutant growth inhibition, hits give high values
Outline: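 The repair-mutant yeast strain was incubated with compounds, then growth was read and inhibition derived relative to vehicle.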

[2] = NCI Yeast Anticancer Drug Screen. Data for the wt1 strain (AID 149);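 note: 0% = growth of vehicle-treated wt1 cultures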; conditions: S. cerevisiae wt1 strain (SPY 50644) growth inhibition, hits give high values
Outline: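 Vehicle-normalised growth inhibition; strain wt1; compound exposure.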

[3] = NCI Yeast Anticancer Drug Screen. Data for the rad50EPP+ strain (AID 151);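 note: 0% = growth of vehicle-treated control cultures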; conditions: S. cerevisiae rad50 mutant strain, hits give high values
Outline: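 Vehicle-normalised growth inhibition; rad50EPP+ yeast strain, altered in DNA damage repair, compound-treated.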

[4] = NCI Yeast Anticancer Drug Screen. Data for the mgt1 strain (AID 153); conditions: S. cerevisiae mgt1 mutant growth inhibition, hits give high values
Outline: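 Vehicle-normalized growth inhibition is determined in mgt1 yeast, a strain selected for a defined alteration in DNA repair or cell cycle control.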

[5] = NCI Yeast Anticancer Drug Screen. Data for the rad50 strain (AID 155);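 note: 0% = growth of vehicle-only cultures of the same strain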; conditions: S. cerevisiae rad50 strain growth inhibition, hits give high values
Outline: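 A DNA repair-deficient yeast mutant serves as the test organism; compound-induced growth inhibition is calculated against vehicle-treated cells.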

[6] = NCI Yeast Anticancer Drug Screen. Data for the mec2-1 strain (AID 157); conditions: S. cerevisiae mec2-1 strain, hits give high values
Outline: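 Mutant yeast (mec2-1) grown with compound; growth inhibition relative to vehicle control reported.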

[7] = NCI Yeast Anticancer Drug Screen. Data for the rad14 strain (AID 159);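 note: 0% = growth of vehicle-treated control cultures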; conditions: S. cerevisiae rad14 strain growth inhibition, hits give high values
Outline: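 Vehicle-treated cultures served as the baseline for growth inhibition of a DNA repair-mutant yeast strain exposed to each compound.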

[8] = NCI Yeast Anticancer Drug Screen. Data for the sgs1 mgt1 strain (AID 161);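 note: 0% = growth of cultures given vehicle only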; conditions: S. cerevisiae sgs1 mgt1 strain, hits give high values
Outline: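 Growth of a repair-deficient yeast mutant was monitored after compound treatment and expressed as inhibition relative to vehicle-treated cultures.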

[9] = NCI Yeast Anticancer Drug Screen. Data for the CLN2oe strain (AID 163);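 note: 0% = growth of vehicle-only control cultures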; conditions: S. cerevisiae CLN2oe strain, hits give high values
Outline: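 Compounds are applied to yeast harbouring a defined cell-cycle control change; reduced growth compared with vehicle-treated controls gives the value.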

[10] = NCI Yeast Anticancer Drug Screen. Data for the cln2 rad14 strain (AID 165);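 note: 0% = growth equal to vehicle treated cultures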; conditions: S. cerevisiae cln2 rad14 strain, hits give high values
Outline: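 Readout is yeast growth inhibition versus vehicle-treated controls, using a strain with cln2 and rad14 alterations exposed to compound.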

[11] = NCI Yeast Anticancer Drug Screen. Data for the bub3 strain (AID 167); conditions: S. cerevisiae bub3 mutant strain, hits give high values
Outline: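 Inhibition values come from growth of compound-treated mutant yeast normalised to vehicle-treated controls.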

[12] = NCI Yeast Anticancer Drug Screen. Data for the wt2 strain (AID 169);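 note: 0% = growth of vehicle-treated yeast cultures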; conditions: S. cerevisiae wt2 strain growth inhibition, hits give high values
Outline: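 Against vehicle-treated controls, the growth of yeast exposed to each compound was compared, and the inhibition was recorded.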

[13] = NCI Yeast Anticancer Drug Screen. Data for the mlh1 strain (AID 171);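 note: 0% = growth of vehicle-treated control cultures of the same strain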; conditions: S. cerevisiae mlh1 strain growth inhibition, hits give high values
Outline: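 Measured: yeast growth. Reference: vehicle-treated controls. Organism: strain with a defined alteration affecting DNA damage repair or cell cycle control, treated with compound.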

[14] = NCI Yeast Anticancer Drug Screen. Data for the mlh1 rad18 strain (AID 175); conditions: S. cerevisiae mlh1 rad18 strain growth inhibition, hits give high values
Outline: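 Genetically defined yeast (DNA repair-deficient) exposed to compounds; growth inhibition determined relative to vehicle.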

[15] = NCI Yeast Anticancer Drug Screen. Data for the rad18 strain (AID 177); conditions: S. cerevisiae rad18 mutant growth inhibition, hits give high values
Outline: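 Vehicle-treated cultures served as the baseline for scoring compound-induced growth inhibition in DNA-repair-mutant yeast.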

[16] = at 5.0 µM (retest, dose inferred, filed as 0.5)
[17] = at 50.0 µM (retest, dose inferred, filed as 5.0)

CC(C)C(c1ccccc1)c1ccccc1
growth inhibition ([1]; at 1.2 µM): 4%
growth inhibition ([1]; at 3.7 µM): 9%
growth inhibition ([1]; at 11.0 µM): 9%
growth inhibition ([1]; at 33.0 µM): 8%
growth inhibition ([1]; at 100.0 µM): 77% (active)
growth inhibition ([2]; at 1.2 µM): -1%
growth inhibition ([2]; at 3.7 µM): -1%
growth inhibition ([2]; at 11.0 µM): 0%
growth inhibition ([2]; at 33.0 µM): -2%
growth inhibition ([2]; at 100.0 µM): 49%
growth inhibition ([3]; at 1.2 µM): 3%
growth inhibition ([3]; at 3.7 µM): 6%
growth inhibition ([3]; at 11.0 µM): 14%
growth inhibition ([3]; at 33.0 µM): 43%
growth inhibition ([3]; at 100.0 µM): 93% (active)
growth inhibition ([4]; at 1.2 µM): 0%
growth inhibition ([4]; at 3.7 µM): 0%
growth inhibition ([4]; at 11.0 µM): -1%
growth inhibition ([4]; at 33.0 µM): -6%
growth inhibition ([4]; at 100.0 µM): 55%
growth inhibition ([5]; at 1.2 µM): 1%
growth inhibition ([5]; at 3.7 µM): 18%
growth inhibition [5, 16]: -144%
growth inhibition ([5]; at 11.0 µM): 9%
growth inhibition ([5]; at 33.0 µM): 10%
growth inhibition [5, 17]: 70% (active)
growth inhibition ([5]; at 50.0 µM): 10%
growth inhibition ([5]; at 100.0 µM): 93% (active)
growth inhibition ([6]; at 1.2 µM): 2%
growth inhibition ([6]; at 3.7 µM): 3%
growth inhibition [6, 16]: -50%
growth inhibition ([6]; at 11.0 µM): -10%
growth inhibition ([6]; at 33.0 µM): 1%
growth inhibition [6, 17]: -32%
growth inhibition ([6]; at 50.0 µM): 49.4%
growth inhibition ([6]; at 100.0 µM): 99% (active)
growth inhibition ([7]; at 1.2 µM): -1%
growth inhibition ([7]; at 3.7 µM): -5%
growth inhibition ([7]; at 11.0 µM): 2%
growth inhibition ([7]; at 33.0 µM): 7%
growth inhibition ([7]; at 100.0 µM): 70% (active)
growth inhibition [8, 16]: -54%
growth inhibition [8, 17]: -37%
growth inhibition ([8]; at 50.0 µM): 52.2%
growth inhibition ([9]; at 1.2 µM): -5%
growth inhibition ([9]; at 3.7 µM): -1%
growth inhibition ([9]; at 11.0 µM): 2%
growth inhibition ([9]; at 33.0 µM): 1%
growth inhibition ([9]; at 100.0 µM): 69%
growth inhibition [10, 16]: -52%
growth inhibition [10, 17]: -33%
growth inhibition ([10]; at 50.0 µM): 16%
growth inhibition ([11]; at 1.2 µM): -6%
growth inhibition ([11]; at 3.7 µM): 1%
growth inhibition [11, 16]: -67%
growth inhibition ([11]; at 11.0 µM): -4%
growth inhibition ([11]; at 33.0 µM): -4%
growth inhibition [11, 17]: 44%
growth inhibition ([11]; at 50.0 µM): -0.75%
growth inhibition ([11]; at 100.0 µM): 66%
growth inhibition ([12]; at 1.2 µM): -2%
growth inhibition ([12]; at 3.7 µM): -2%
growth inhibition ([12]; at 11.0 µM): -1%
growth inhibition ([12]; at 33.0 µM): 1%
growth inhibition ([12]; at 100.0 µM): 56%
growth inhibition ([13]; at 1.2 µM): 3%
growth inhibition ([13]; at 3.7 µM): 0%
growth inhibition ([13]; at 11.0 µM): 0%
growth inhibition ([13]; at 33.0 µM): 2%
growth inhibition ([13]; at 100.0 µM): 60%
growth inhibition [14, 16]: -113%
growth inhibition [14, 17]: -101%
growth inhibition ([14]; at 50.0 µM): 29.2%
growth inhibition ([15]; at 1.2 µM): 3%
growth inhibition ([15]; at 3.7 µM): -1%
growth inhibition ([15]; at 11.0 µM): 3%
growth inhibition ([15]; at 33.0 µM): 3%
growth inhibition ([15]; at 100.0 µM): 59%
